# AMA1-RON2 inh = inhibitors of Plasmodium falciparum AMA1-RON2 interaction; AlphaScreen AMA1-biotinylated RON2 peptide binding; Potency, µM (series often up to 58.2 µM), inactives show at the highest dose activity change, negative = inhibition, usual class: inhibitors; 360,000 tested, 0.2% active; AID 720542;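 note: potency is the fitted concentration of half-maximal effect; 0% = vehicle wells and -100% = peptide control; nearly all actives have a fitted effect of over 45% in size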
#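 AMA1 (3D7) with his tag at 25 nM final met compounds first, then biotinylated RON2 peptide at 25 nM; detection used donor plus acceptor beads, 10 µg/mL apiece, read by AlphaScreen after 30 min at room temperature.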
# AmpC inh no detg = AmpC beta-lactamase inhibition without detergent | Potency, µM (series often up to 57.1 µM), for inactives: top-dose activity change, negative = inhibition, most hits filed as inhibitors | 330,000 tested, 0.52% active | AmpC nitrocefin hydrolysis, absorbance 480 nm, 0.0001% Triton | P00811;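 note: potency is the fitted concentration of half-maximal effect; plate controls were no compound for no effect and no enzyme for full effect; nearly all actives have a fitted effect of over 20% in size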
# Target sequence (P00811 whole entry, looked up): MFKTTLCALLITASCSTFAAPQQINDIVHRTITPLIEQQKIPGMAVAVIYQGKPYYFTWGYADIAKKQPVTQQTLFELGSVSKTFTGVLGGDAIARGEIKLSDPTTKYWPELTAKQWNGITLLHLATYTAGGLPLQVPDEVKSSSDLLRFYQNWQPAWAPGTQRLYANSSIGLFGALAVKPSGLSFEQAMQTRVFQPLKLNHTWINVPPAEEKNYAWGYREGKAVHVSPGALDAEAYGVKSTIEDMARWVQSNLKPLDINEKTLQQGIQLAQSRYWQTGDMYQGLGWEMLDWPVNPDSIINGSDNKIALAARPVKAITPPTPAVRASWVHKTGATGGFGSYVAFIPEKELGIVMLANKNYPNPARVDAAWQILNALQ
#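 AmpC (5.3 nM in the dispensed reagent) in 20 mM phosphate pH 7.0 with 0.01% (detergent screen) or 0.0001% Triton X-100 was preincubated with compounds for 15 min at room temperature. Nitrocefin was then added from an 800 uM solution, and hydrolysis was followed at 480 nm.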
# AmpC detergent = AmpC beta-lactamase inhibition with detergent present; P00811; AID 485294; AmpC hydrolysis of nitrocefin, absorbance 480 nm, 0.01% Triton; 370,000 tested, 0.041% active; Potency, µM (top dose mostly 114 µM), for inactives: top-dose activity change, negative = inhibition, most hits filed as inhibitors;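 note: potency is the fitted concentration of half-maximal effect; 0% = no-compound wells and -100% = no-enzyme wells; nearly all actives have a fitted effect of over 25% in size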
#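 AmpC (5.3 nM in the dispensed reagent) in 20 mM phosphate pH 7.0 with 0.01% (detergent screen) or 0.0001% Triton X-100 was preincubated with compounds for 15 min at room temperature. Nitrocefin was then added from an 800 uM solution, and hydrolysis was followed at 480 nm.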
# Shiga toxin inh = Shiga toxin inhibition; 290,000 tested, 9.2% active; inhibition, % at 38.7 µM; Vero cells, Shiga toxin protein synthesis inhibition reporter; in the data active = inhibition mostly above about 28%, no sharp cut-off; inactive = mostly below about 43%; note: 0% is about no effect
# Cycloheximide cs = affects cycloheximide protein synthesis inhibition readout, counter-screen. cell reporter, cycloheximide protein synthesis inhibition counterscreen. max response, %. 300,000 tested, 12% active. AID 2314; in the data active = max response mostly above about 13%, no sharp cut-off; inactive = mostly below about 14%; note: read at 38.3 µM for the half of the compounds with a filed dose; 0% is about no effect
# SARS PLpro yeast = inhibitors of SARS-CoV papain-like protease in yeast | Potency, µM (series often up to 32.9 µM), inactives show top-dose activity, positive = growth rescue, usual class: activators | 330,000 tested, 0.19% active | S. cerevisiae expressing SARS-CoV PLpro, growth rescue; calls by dose curve; note: potency is the fitted concentration of half-maximal effect; 0% is about no effect; nearly all actives have a fitted effect of over 55% in size
# Starred values were filed as active, the others as inactive; ? = inconclusive; · = no result shown; [ ] = another dose, or the depositor's remark. This excerpt belongs to a sample that is enriched for hits. Unless noted, calls come from the whole dose curve; as a rule, active = well fitted curve in the direction sought with a large enough effect; inconclusive = small, poorly fitted or top-dose-only effect, or another doubt; inactive = no such curve, though single readings can be large; an effect the other way counts as inactive or inconclusive.
SMILES,AMA1-RON2 inh,AmpC inh no detg,AmpC detergent,Shiga toxin inh,Cycloheximide cs,SARS PLpro yeast
O=C(Nc1ccccc1O)c1cccc(NC(=O)c2ccco2)c1,-7%,-20%,?,-3,-1,0%
Cc1ccc(-c2ccc(NC(=O)C3C4C=CC(C4)C3C(=O)O)cc2)o1 (configuration not stated),-13%,-8%,0%,62*,46*,8%
C=CCn1cnc2c(NCc3ccccc3)ncnc21,7%,7%,9%,91*,50*,5%
Cc1cc(C)c(C#N)c(SCC(=O)Nc2ccc3c(c2)OCO3)n1,-13%,-16%,3%,28*,26*,-2%
CCOc1ccccc1NC(=O)CSc1nc2ccccc2nc1N1CCCC1,45%,-41%,-6%,11,-3,2%
Cc1[nH]c2ccccc2c1/C=N/NC(=O)c1cccc(Br)c1,39%,-47%,0%,40,26*,-1%
O=c1c2c3c(sc2ncn1-n1cccc1)CCCCC3,-7%,-6%,6%,56*,36*,-14%
COc1ccc(Br)cc1[C@H]1[C@H]2C=CC[C@@H](C)[C@@H]2C(=O)N1Cc1ccccc1,-22%,-14%,10%,-2,2,0%
C#CCOc1coc(COC(=O)c2ccccc2)cc1=O,15%,-6%,1%,23,23*,24%
CCc1cnccc1CCC(=O)Nc1ccccc1C,1%,·,·,·,·,·
COc1ccc(/C=C2\SC(=S)N(CCC(=O)NCCc3ccc(O)cc3)C2=O)cc1,-2%,-25%,?,-4,-4,-16%
O=C(Nc1cccc(C(F)(F)F)c1)NC1CCN(S(=O)(=O)c2ccc(F)cc2)CC1,6%,-8%,-1%,-7,-2,19%
COc1cc(/C=N/NC(=O)c2ccc(-n3cccc3)cc2)ccc1O,-6%,14µM*,-14%,2,-2,-4%
Cc1ccccc1-c1cnn(-c2cccc([N+](=O)[O-])c2)c1N,-12%,-26%,-6%,39,26*,-1%
CC(=O)Nc1ccc(C(F)(F)F)cc1Cl,9%,-5%,2%,-14,-2,-2%
CC1(C)CC(=O)C=C(Nc2ccc(F)c(Cl)c2)C1,-3%,-8%,3%,-4,-6,0%
CC(C)NC(=O)CCc1nnc(Cc2cccc(C(F)(F)F)c2)o1,-2%,-6%,6%,92*,28*,-2%
CCc1ccc2nc(N3CCN(C(=O)c4ccccc4)CC3)sc2c1,·,·,0%,·,·,·
Cc1nn(-c2ccccc2)c(C)c1C(=O)NCCc1ccccc1,2%,-1%,?,74*,33*,0%
Cc1ccc(/C=N/NC(=S)N2CCOCC2)cc1,-2%,-30%,?,83*,57*,-17%
Cc1ccc(S(=O)(=O)NC(=O)Nc2cc(C(C)(C)C)on2)cc1,-7%,2%,-3%,-10,-1,1%
Cc1ccc2nc(-c3cccnc3)cc(C(=O)Nc3ccccc3[N+](=O)[O-])c2c1,-4%,0%,6%,22,-1,5%
OCCCN=c1cc(-c2ccccc2)oc2ccc(Cl)cc12,4%,-1%,-11%,97*,35*,18%
COC(=O)NCC(C)OC(=O)Nc1ccc(Cl)cc1 (configuration not stated),-2%,-27%,-7%,55*,11,0%
CCOC(=O)C1CCCCN1C(=O)c1oc2c(Cl)cc(C)cc2c1C (configuration not stated),-13%,122%,0%,118*,46*,-9%
SMILES,AMA1-RON2 inh,AmpC inh no detg,AmpC detergent,Shiga toxin inh,Cycloheximide cs,SARS PLpro yeast
CCC1SC(C)C/C(=N/NC(N)=O)C1C (configuration not stated),-3%,-3%,5%,17,35*,0%
Cc1ccc(/C=N/N2CCN(c3ccccn3)CC2)o1,0%,-13%,-15%,75*,35*,-1%
C(=C\c1ccccc1)/CSc1ccccn1,64%,-22%,4%,93*,73*,-5%
COc1cccc(C(=O)Nc2cccc(NC(C)=O)c2)c1,1%,-15%,-3%,29,11,-2%
O=C(COC(=O)c1cccnc1Cl)c1ccc(Cl)cc1Cl,5%,-48%,-2%,-16,-4,-7%
Cc1cccc(N2CCN(C(=O)CCNS(=O)(=O)c3ccc4c(c3)CCN4C(=O)C3CC3)CC2)c1C,·,·,-9%,·,·,·
CCOc1ccc(C(=O)c2nc3c(n2O)CCCCC3)cc1,55%,-17%,-13%,21,14,-5%
CN1CCN(C(=O)c2ccc(-c3cccs3)s2)CC1,6%,-3%,-3%,55*,42*,0%
CC(C)CN1CC(Br)C(=O)NC1=O (configuration not stated),4%,·,·,·,·,·
CCOC(=O)C1CCCN(c2ncnc3c2cnn3-c2cccc(C)c2)C1 (configuration not stated),1%,60%,3%,118*,41*,-8%
CC(C)(C)c1ccc(-c2conc2N)cc1,4%,-17%,-5%,111*,48*,-31%
C=CCc1cc(OC)ccc1OCCN1CC(C)OC(C)C1 (configuration not stated),13µM*,21%,-10%,·,-1,-3%
C=CCn1c(O)c(C=NCCN2CCNCC2)c(=O)[nH]c1=O,15%,-21%,-9%,-33,-3,-2%
CCN(CC)C(=O)c1sc(NC(=O)c2ccc3c(c2)OCO3)c(C#N)c1C,11%,1%,3%,-18,-1,9%
COc1ccc(C(=O)N/N=C/C(Br)=C/c2ccccc2)cc1,-1%,-44%,?,60*,31*,-37%
Cc1cccc(Cn2cc(/C=C(/C#N)C(=O)Nc3cccc(Cl)c3)c3ccccc32)c1,·,·,16%,-11,14,·
CC(=O)C1=C(O)C(=O)N(c2ccccn2)C1c1ccc(Cl)cc1 (configuration not stated),-14%,-17%,-12%,66*,27*,4%
CCc1nnc(NC(=O)c2nc(S(=O)(=O)Cc3ccccc3)ncc2Cl)s1,66%,-17%,2%,114*,75*,5%
CC(NC(=O)c1cc(COc2c(F)cccc2F)on1)c1cnn(-c2ccccc2)c1 (configuration not stated),-7%,-6%,-1%,76*,25*,0%
CC(C)Oc1ccc(C(=O)OCC(=O)NCCNC(=O)COC(=O)c2ccc(OC(C)C)cc2)cc1,23%,-35%,8%,-19,-4,-2%
Cc1ccc(S(=O)(=O)NCCC(=O)N2CCC(C)CC2)cc1,-8%,-17%,?,·,·,7%
CN(C1=NC(=O)CS1)c1ccc(O)cc1,2%,7%,2%,-6,0,1%

# Compound activity from PubChem.
